# Compounds with a hit are over-represented: about 10% of the library has one in this group of screens.
# G9a block: blocks human histone lysine methyltransferase G9a. Q96KQ7. G9a H3K9 monomethylation, AlphaScreen, 2 h. Potency, µM (series often up to 102 µM), inactives show at the highest dose activity, negative = inhibition, hits mostly inhibitors. 8.8% of 350,000 active; note: potency is the fitted concentration of half-maximal effect; % is set by controls: 0 for no effect and ±100 for the full control effect; nearly all actives have a fitted effect of over 75% in size
#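 Using a bead-based AlphaScreen, monomethylated H3K9 product from 2 h room-temperature reactions (G9a 20 nM, peptide 500 nM, SAM 20 uM) was detected with 0.5 ug/mL rabbit anti-H3K9me1 antibody.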
# BAZ2B block: inhibitors of human BAZ2B bromodomain. AlphaScreen BAZ2B-H3K14Ac peptide displacement. 4.4% of 360,000 active. Q9UIF8. Potency, µM (doses to about 114 µM), inactives show at the highest dose activity change, negative = inhibition, actives largely listed as inhibitors. AID 504333; note: potency is the fitted concentration of half-maximal effect; % is set by controls: 0 for no effect and ±100 for the full control effect; nearly all actives have a fitted effect of over 60% in size
#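 Protein-peptide AlphaScreen: BAZ2B 50 nM, b-H3K14Ac 50 nM, 1x PBS pH 7.4 + 0.01% Tween-20. Preincubation 30 min RT; cpd 30 min RT (top 110 uM); beads 20 min RT, light-protected.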
# HP1b chromo inh: HP1-beta chromodomain-methylated histone interaction inhibition. AlphaScreen HP1-beta / biotin-H3K9me3 peptide binding. 0.56% of 390,000 active. Potency, µM (series often up to 114 µM), for the others: at the top dose activity change, negative = inhibition, usual class: inhibitors. AID 540317; note: potency is the fitted concentration of half-maximal effect; nearly all actives have a fitted effect of over 70% in size
#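 Compound inhibition of the preformed complex between 50 nM HP1-beta and 50 nM biotinylated H3K9me3 peptide was read by AlphaScreen. Buffer was PBS pH 7.4 with 0.01% Tween-20. Incubations ran 30 min at room temperature, with 10 ug/mL donor/acceptor beads.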
# JMJD2A Tudor: JMJD2A Tudor domain (human) inhibition. Potency, µM (doses to about 114 µM), inactives show top-dose activity change, negative = inhibition, most hits filed as inhibitors. 4.4% of 390,000 active. AID 504339. O75164. AlphaScreen JMJD2A-Tudor / H3K4me3 peptide binding; note: potency is the fitted concentration of half-maximal effect; % is set by controls: 0 for no effect and ±100 for the full control effect; nearly all actives have a fitted effect of over 50% in size
# CtBP-E1A blk: blocks the CtBP interaction with E1A; AlphaScreen GST-E1A/His-CtBP binding, 1536-well; hits give low values; activity change, % (concentration not given with the values); 0.49% of 340,000 active; in the data active = activity change below about -65%; inconclusive = mostly about -30% to -63%; note: % is set by controls: 0 for no effect and ±100 for the full control effect
#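 Homogeneous bead-based format: GST-tagged E1A captured on glutathione donor beads, His-tagged CtBP on nickel acceptor beads; compounds precede bead addition by 2 h at 37 °C.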
# Six1-Eya2 blk: Six1/Eya2 interaction inhibition; 0.56% of 360,000 active; Q15475+O00167; activity change, % (test concentration not listed); AID 651725; AlphaScreen GST-Six1/His-Eya2 binding, biochemical; hits give low values; in the data active = activity change below about -65%; inconclusive = mostly about -30% to -63%; note: % is set by controls: 0 for no effect and ±100 for the full control effect
#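 GST-Six1 + His-Eya2 (5X stock: 250/500 nM); Tris pH 8.0, 300 mM NaCl, 0.05% BSA, 0.02% Tween 20; GSH donor/Ni acceptor beads; 1 h 37 °C dark; AlphaScreen readout.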
# * = called active by the depositor; ? = inconclusive; / = not tested or not shown; ! = a repeat was not active; [ ] = another dose, or the depositor's remark. Unless noted, calls come from the whole dose curve; as a rule, active = well fitted inhibition curve with a large enough effect; inconclusive = small, poorly fitted or top-dose-only effect; inactive = no such curve, though single readings can be large or run the other way.
SMILES,G9a block,BAZ2B block,HP1b chromo inh,JMJD2A Tudor,CtBP-E1A blk,Six1-Eya2 blk
C=CCn1c(C2CC2)n[nH]c1=S,44.7µM*,-23.8%,40.1%,?,/,4.9
N[C@H](CCCCCP(=O)(O)O)C(=O)O,50.9%[12.7 µM],/,/,/,/,/
Cc1ncsc1CCOC(=O)c1ccc([N+](=O)[O-])cc1,?,?,-33.2%,?,-6.0,-7.3
CC(C)[C@@]1(NC(=O)[C@@H]2C=C3c4cccc5[nH]cc(c45)C[C@H]3N(C)C2)O[C@@]2(O)[C@@H]3CCCN3C(=O)[C@H](Cc3ccccc3)N2C1=O,8.91µM*,-34.8%,/,/,/,/
O=C1NC(=O)N(c2ccc(F)cc2)C(=O)/C1=C/c1ccc(N2CCOCC2)cc1,39.8µM*,1.2%,29.6%,-1.9%,18.7,0.7
COc1ccc(C=C2C(=O)N(C)C(=O)N(C)C2=O)cc1CSc1ccccn1,44.7µM*,-23.2%,39.6%,?,-0.1,14.1
O=C1/C(=C/c2ccc3c(c2)OCO3)N2CCC1CC2,-9.6%[59 µM],-4.0%,23.9%,-18.3%,-0.6,5.7
CCn1c(O)c(/C=N/NC(=O)c2ccccc2)c(=O)[nH]c1=S,-6.9%,39.8µM*,58.5%,56.2µM*,-91.2*,-92.9*
Cc1nn2c(=O)cc(N3CCNCC3)nc2s1,/,/,/,-2.0%,/,/
CN(CCc1ccc(Cl)c(Cl)c1)[C@@H]1CCCC[C@@H]1N1CCCC1,-30.6%[59 µM],/,/,/,/,/
CCN(CC)Cc1cc(Nc2ccnc3cc(Cl)ccc23)ccc1O,?,50.1µM*!,17.5%,-28.1%,-21.9,-5.7
CN1CCCC2(CCN(C(=O)c3csnn3)CC2)C1,-3.3%[12.7 µM],/,/,/,/,/
Oc1cc2c(cc1O)[C@H]1c3ccccc3CN[C@H]1CC2,1.41µM*,/,/,/,/,/
C[C@H]1O[C@H]1P(=O)(O)O,21.0%,9.7%,61.4%,-14.5%,8.4,5.1
C1=CC2C3C=CC(C3)C2C1 (stereo not drawn),12.3%[0.501 µM],-6.2%,46.5%,-5.5%,4.6,-1.6
O=C1NC(=O)N(Cc2ccc(F)cc2)C(=O)/C1=C\c1ccc(N2CCCC2)cc1,44.7µM*,?,-17.8%,?,-20.7,-26.5
Cc1nnc(N2CCC(C(=O)NCc3ccc(N(C)C)cc3)CC2)c2nn(-c3ccccc3)c(C)c12,-44.3%[59 µM],?,-9.3%,?,/,/
CCS(=O)(=O)N1CCN(C2CCC(C)CC2)CC1 (stereo not drawn),5.62µM*,56.2µM*,?,6.31µM*,-28.1,-7.0
CC1N(C)c2cc(NC(=O)c3ccco3)c(P(=O)(Nc3ccc([N+](=O)[O-])cc3)N3CCOCC3)cc2C1(C)C (stereo not drawn),50.1µM*,?,?,?,-6.7,-28.5
Oc1ccc2c3c1O[C@H]1c4oc5ccccc5c4C[C@@]4(O)C(C2)N(CC2CC2)CC[C@]314,-2.8%[59 µM],/,/,/,/,/
CC12CC[C@H]3[C@@H](CCC4(O)C[C@H](O)CCC34/C=N/NC(=O)c3ccc(O)cc3)C1(O)CCC2C1=CC(=O)OC1 (stereo partly drawn),/,-3.5%,45.7%,-6.5%,-1.0,-1.7
Cc1ccc(NC(=O)Nc2cc3c(cc2N2CCCCC2)n(C)c(=O)n3C)cc1Cl,?,?,1.7%,?,/,/
CCN(CC)c1ccc(C=C2C(=O)N(C)C(=S)N(C)C2=O)o1,20µM*,?,-25.3%,-30.1%,-4.6,7.4
COC(=O)N1CCC2(CCCN(C)C2)CC1,31.7%[12.7 µM],/,/,/,/,/
CN(N)N=Nc1nc2c([nH]1)c(=O)n(C)c(=O)n2C,2.24µM*,-18.5%,17.1%,79.4µM*,7.9,-3.8
SMILES,G9a block,BAZ2B block,HP1b chromo inh,JMJD2A Tudor,CtBP-E1A blk,Six1-Eya2 blk
Nc1ncnc2c1ncn2[C@@H]1O[C@H](COP(=O)(O)OP(=O)(O)OP(=O)(O)O)[C@@H](O)[C@H]1O,35.2%[59 µM],8.0%,26.8%,?,5.9,0.1
COc1ccc(-c2n[nH]c(=S)n2-c2ccc3c(c2)OCCO3)cc1OC,/,-10.2%,8.2%,3.16µM*,/,1.7
S=c1[nH]nc(C2CC2)n1Cc1ccco1,2.51µM*,1.4%,8.0%,22.4µM*,32.2,21.7
O=C(CCS(=O)NCc1ccccc1)NCc1ccccc1 (stereo not drawn),17.8µM*,-5.9%,/,/,/,/
Nc1ncnc2c1ncn2[C@@H]1O[C@H](COP(=O)(O)OP(=O)(O)OP(=O)(O)O)[C@H]2OC3(O[C@H]21)C([N+](=O)[O-])=CC(=[N+]([O-])[O-])C=C3[N+](=O)[O-] (stereo partly drawn),26.4%[59 µM],/,/,/,/,/
CN1C(=O)C(=Cc2ccc(SC3CCCCC3)o2)C(=O)N(C)C1=O,12.6µM*,56.2µM*,?,?,-9.2,8.0
Cc1ccccc1-n1c(/C=C/c2ccccc2F)nc2ccccc2c1=O,-3.5%[59 µM],3.1%,57.9%,-3.6%,/,/
C[N+]12CCC(CC1)C(C#N)(N1CCOCC1)C2 (stereo not drawn),50.1µM*,0.8%,21.4%,?,-3.5,3.9
Cc1ccc(-c2nc(N3CCOCC3)s[n+]2-c2ccccc2)cc1,0.891µM*,?,?,8.91µM*,-18.8,-1.0
CC(C)[C@H](NC(=O)[C@H](CCC(=O)O)NC(=O)[C@H](Cc1ccccc1)NC(=O)[C@H](C)NC(=O)[C@@H](N)Cc1ccc(O)cc1)C(=O)N[C@H](C(=O)NCC(N)=O)C(C)C,26.9%[59 µM],/,/,/,/,/
CCN(CC)c1ncnc2c1ncn2[C@@H]1O[C@H](COP(=O)(O)OP(=O)(O)C(Br)(Br)P(=O)(O)O)[C@@H](O)[C@H]1O,29.9µM*!,/,/,/,/,/
CC(C)CC1C(=O)N2CCC[C@H]2[C@]2(O)O[C@](NC(=O)[C@@H]3C=C4c5cccc6[nH]c(Br)c(c56)C[C@H]4N(C)C3)(C(C)C)C(=O)N12 (stereo partly drawn),/,/,1.6%,?,/,/
Cn1c(C(=O)O)c(CC(=O)N2CCN(Cc3ccccc3)CC2)c2ccccc21,-18.2%[59 µM],6.8%,41.2%,-8.2%,-3.6,-1.5
CC(=O)O[C@H]1C(=O)[C@@]2(C)C([C@H](OC(=O)c3ccccc3)[C@]3(O)C[C@H](OC(=O)[C@H](O)[C@@H](NC(=O)c4ccccc4)c4ccccc4)C(C)=C1C3(C)C)[C@]1(OC(C)=O)CO[C@@H]1C[C@@H]2OC(=O)[C@H](C)NC(=O)c1ccc(-c2c3ccc(=O)cc-3oc3cc(O)ccc23)c(C(=O)O)c1 (stereo partly drawn),52.9%[12.7 µM],/,/,/,/,/
O=C1C=Cc2ccccc2C1=O,8.91µM*,39.8µM*,/,/,/,/
Cc1c(C(=O)N2CCC3(CC2)OCCO3)oc2ccc(S(=O)(=O)N3CCOCC3)cc12,2.4%[59 µM],-4.6%,26.6%,-13.2%,-2.6,3.0
CN1CC(C(=O)c2cccs2)C(c2ccc(Cl)cc2)C1 (stereo not drawn),-34.8%,-12.4%,5.5%,-19.6%,-7.3,-3.3
Cc1ccc2[nH]c(C)c(CCNCc3ccco3)c2c1,?,?,-9.3%[57 µM],?,/,-14.9
O=P1(Oc2ccccc2)CC=CC(COCc2ccccc2)O1 (stereo not drawn),/,/,35.3%,0.7%,/,/

# From PubChem
